{
  "source": "PubChem BioAssay AID2280",
  "about": "(The Scripps Research Institute Molecular Screening Center, 2010)",
  "note": "In all, about 320,000 compounds went through this assay and about 1,400 (0.44%) were called active. The list comes from a sample in which actives are over-represented; it also holds similar structures and randomly drawn compounds. Values without a mark were called inactive.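 The calls were made as follows: active = percent inhibition above a per-plate cutoff, the plate mean of test compounds plus 3 SD (cut at about 30% in these data); inactive = the rest.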",
  "data": [
    {"target": "Female germline-specific tumor suppressor gld-1 (Caenorhabditis elegans) (UniProt Q17339)", "sequence (Q17339 whole entry, looked up)": "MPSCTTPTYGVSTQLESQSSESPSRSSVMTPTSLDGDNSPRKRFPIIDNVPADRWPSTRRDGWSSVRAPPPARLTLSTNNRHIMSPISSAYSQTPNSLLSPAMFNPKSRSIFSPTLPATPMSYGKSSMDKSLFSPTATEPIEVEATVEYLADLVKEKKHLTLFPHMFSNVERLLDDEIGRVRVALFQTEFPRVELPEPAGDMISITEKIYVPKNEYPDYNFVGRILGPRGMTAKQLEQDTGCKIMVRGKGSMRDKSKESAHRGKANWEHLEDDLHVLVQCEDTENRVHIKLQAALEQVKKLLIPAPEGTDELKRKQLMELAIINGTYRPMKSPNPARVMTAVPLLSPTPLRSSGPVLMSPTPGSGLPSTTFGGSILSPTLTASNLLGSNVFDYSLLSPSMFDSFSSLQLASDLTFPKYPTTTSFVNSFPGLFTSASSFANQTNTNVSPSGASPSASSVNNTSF", "test": "GLD-1/TGE RNA complex disruptors, primary screen, biochemical, fluorescence polarization (AID 2280);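 also: 0% = DMSO wells with GLD-1 and probe and 100% = wells lacking GLD-1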", "conditions": "purified GLD-1 + fluorescein TGE RNA, at 5.96 µM, hits give high values", "values": [
      {"smiles": "Cn1cnnc1SCc1nnc(-c2ccccc2Br)o1", "inhibition": "-10.8%"},
      {"smiles": "COC(=O)c1ccc(CNC(=O)C2CCC(=O)N(Cc3ccccn3)C2)cc1", "note": "(stereo not drawn)", "inhibition": "0.64%"},
      {"smiles": "COc1ccc(C2C(C#N)=C(N)N(c3ncn[nH]3)C3=C2C(=O)CCC3)cc1", "note": "(stereo not drawn)", "inhibition": "2.28%"},
      {"smiles": "Cc1cccc(N=Nc2c(O)[nH]c3ccc(F)cc23)c1", "inhibition": "67.5% (active)"},
      {"smiles": "COc1cc(/C=C2\\Oc3ccc(C#Cc4ccc(O)cc4)cc3C2=O)cc(OC)c1", "inhibition": "-7.59%"},
      {"smiles": "Nc1ccc2nc3c(=O)[nH]c(=S)[nH]c3nc2c1", "inhibition": "172% (active)"},
      {"smiles": "CCOc1ccc(C(=O)NC2CCN(C(=O)Nc3ccccc3OC)CC2)cc1", "inhibition": "0.46%"},
      {"smiles": "CC(NC(=O)c1ccco1)c1ccc2c(c1)OCO2", "note": "(stereo not drawn)", "inhibition": "-0.47%"},
      {"smiles": "Cc1cc(C)c(S(=O)(=O)c2cc(F)ccc2C)c(=O)[nH]1", "inhibition": "-0.88%"},
      {"smiles": "Cc1c(CN2CCCCC2)c(O)n(CCO)c(=O)c1C#N", "inhibition": "7.69%"},
      {"smiles": "Cc1ccc(CNC(=O)C2CCCN2S(=O)(=O)c2ccc3c(c2)C(C)(C)C(=O)N3C)cc1", "note": "(stereo not drawn)", "inhibition": "-3.08%"},
      {"smiles": "C=C1CCN([C@@H](Cc2ccccc2)C(=O)N2CCOCC2)S(=O)(=O)c2ccccc21", "inhibition": "39.9% (active)"},
      {"smiles": "COc1ccc(CCN2C(=O)CC(N3CCC(C(N)=O)CC3)C2=O)cc1OC", "note": "(stereo not drawn)", "inhibition": "1.78%"},
      {"smiles": "CCCN(CC(=O)Nc1ccccc1OC)C(=O)CCC(=O)c1ccc(F)cc1", "inhibition": "54.8% (active)"},
      {"smiles": "O=C(Nc1cccc(F)c1)[C@@H]1CCCN1", "inhibition": "4.36%"},
      {"smiles": "Oc1ccc2ccccc2c1N=Nc1nccs1", "inhibition": "33.5% (active)"},
      {"smiles": "CSc1c(SCc2ccccc2)cnn(Cc2ccccc2)c1=O", "inhibition": "140% (active)"},
      {"smiles": "CCOC(=O)C1CCN(C(=O)CC2C(=O)N(Cc3ccccc3)C(C)c3nc4ccccc4n32)CC1", "note": "(stereo not drawn)", "inhibition": "3.57%"},
      {"smiles": "CCOC(=O)c1ccccc1CN1C(=O)c2ccccc2S1(=O)=O", "inhibition": "1.98%"},
      {"smiles": "CC(=O)N1CCN(S(=O)(=O)c2cccc(C(=O)NC3CCC(C)CC3)c2)CC1", "note": "(stereo not drawn)", "inhibition": "1.54%"},
      {"smiles": "O=C(CCc1ccccc1)Nc1ccc(NC(=O)C2CC2)nc1", "inhibition": "8.07%"},
      {"smiles": "Cc1ccc(S(=O)(=O)N2CCOCC2)cc1C(=O)OC1CCCCC1=O", "note": "(stereo not drawn)", "inhibition": "-3.51%"},
      {"smiles": "COc1ccc(C2=CC(c3cccc(OC)c3)n3nnnc3N2)cc1", "note": "(stereo not drawn)", "inhibition": "14.6%"},
      {"smiles": "CCC(CO)Oc1cc(NCc2ccccc2)c2ncn(C3CCCC3)c2c1", "note": "(stereo not drawn)", "inhibition": "5.5%"},
      {"smiles": "O=C(Cc1ccc(S(=O)(=O)N2CCOCC2)s1)N1CCN(c2ccc(C(F)(F)F)cc2[N+](=O)[O-])CC1", "inhibition": "8.86%"},
      {"smiles": "O=C(Nc1cccc(F)c1)N1C2CCC1CC(O)(c1cccnc1)C2", "note": "(stereo not drawn)", "inhibition": "-5.02%"},
      {"smiles": "COc1cccc(-n2c(SCC(=O)NC3CCS(=O)(=O)C3)nc3ccccc3c2=O)c1", "note": "(stereo not drawn)", "inhibition": "1.53%"},
      {"smiles": "COCCN(C(=O)c1ccccc1F)c1c(N)n(Cc2ccccc2)c(=O)[nH]c1=O", "inhibition": "1.28%"}
    ]}
  ]
}
